# The list is not random: actives were taken first. Their share in the collection is about 3.1%.
# S1P3 antagonist: antagonists of human S1P3 receptor. CHO S1P3 NFAT-BLA reporter, FRET fluorescence, antagonist mode. inhibition, % at 4.98 µM. 170,000 compounds, 0.27% hits. AID 485;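 active = inhibition above the plate cutoff, the mean inhibition of test wells on that plate plus 3 SD, cut at about 28% in these data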;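 note: cells challenged with S1P at its EC80 of 0.8 µM; blue over green emission ratio from cleaved BLA substrate after 4 h stimulation; 0% = S1P-stimulated wells and 100% = unstimulated DMSO-only wells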
# Target sequence (Q99500 whole entry, looked up): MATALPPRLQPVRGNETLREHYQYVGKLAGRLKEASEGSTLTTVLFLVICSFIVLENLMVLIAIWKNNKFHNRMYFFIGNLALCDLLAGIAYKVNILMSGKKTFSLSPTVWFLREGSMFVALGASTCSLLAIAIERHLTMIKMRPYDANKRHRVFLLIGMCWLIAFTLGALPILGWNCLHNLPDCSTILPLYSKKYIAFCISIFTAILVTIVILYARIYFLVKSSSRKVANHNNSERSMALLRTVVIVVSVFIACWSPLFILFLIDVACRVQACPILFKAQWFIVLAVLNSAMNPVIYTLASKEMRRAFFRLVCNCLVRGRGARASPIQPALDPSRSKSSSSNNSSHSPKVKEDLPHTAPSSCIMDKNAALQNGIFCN
# KCC2 mod: KCC2 (human) Cl- transport modulation. B-score of Tl+ flux slope (higher = more flux/activation; lower = inhibition) at 10 µM. AID 1456. 190,000 compounds, 2.2% hits. KCC2 cells, thallium flux FluoZin-2 fluorescence;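 active = thallium flux slope and its plate-corrected score both differing from the plate sample mean at a set confidence after two filtering rounds, in either direction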;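 note: slope of fluorescence scaled to starting intensity during 10 to 20 s after thallium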
# EP2 mod: EP2 receptor (human) modulation | EP2-expressing cells, cAMP HTRF FRET, PGE2 co-stimulation | 260,000 compounds, 0.83% hits | induction, % at 25 µM | P43116;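 active = compounds whose cAMP rise, as percent of the full-agonist control response, exceeds 60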;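 note: rat C6 glioma line stably carrying human EP2 under a CMV promoter; the protocol text gives 20 µM as final concentration; 100% = response of wells given 1 µM PGE2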
# Target sequence (P43116 whole entry, looked up): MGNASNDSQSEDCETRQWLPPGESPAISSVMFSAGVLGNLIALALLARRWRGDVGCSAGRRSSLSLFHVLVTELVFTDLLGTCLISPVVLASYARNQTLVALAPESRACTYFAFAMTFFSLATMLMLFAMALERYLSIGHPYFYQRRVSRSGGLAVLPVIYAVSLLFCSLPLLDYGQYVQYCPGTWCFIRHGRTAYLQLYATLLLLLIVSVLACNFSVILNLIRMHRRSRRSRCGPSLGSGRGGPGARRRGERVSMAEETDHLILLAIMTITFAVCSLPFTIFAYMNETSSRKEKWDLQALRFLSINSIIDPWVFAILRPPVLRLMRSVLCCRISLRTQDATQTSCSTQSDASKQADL
# EP2 antag: blocks the human prostaglandin E2 receptor EP2. C6 glioma cells expressing human EP2, cAMP TR-FRET; cells stimulated with saturating PGE2. 260,000 compounds, 0.52% hits. AID 1422. inhibition, % at 25 µM;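 active = percent inhibition above 40 after rounding to a whole number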;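 note: rat C6 glioma host cells with rolipram phosphodiesterase inhibitor present; the protocol text gives 20 µM as final concentration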
# KCC2 secondary: KCC2 (human) modulation, secondary assay. shares compounds with KCC2 mod. HEK293-KCC2, thallium flux, FluoZin2 fluorescence; active compounds read high. normalised thallium flux (F/F0 slope) at 10 µM. 3,700 compounds, 15% hits. AID 1713;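 active = thallium flux slope above the same plate's solvent-only control mean plus 3 SD; inconclusive = the two replicate wells disagree; inactive = no significant difference from solvent-only control wells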
# KCC2 bumet counter: thallium flux despite bumetanide block in KCC2 cells, secondary assay 3; shares compounds with KCC2 mod; HEK293-KCC2 + bumetanide/ouabain, thallium flux FluoZin2; active compounds read high; normalized thallium flux at 10 µM; 3,700 compounds, 49% hits; AID 1714;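 active = thallium entry rate above the same plate's blocked-transporter control wells by more than 3 SD; inconclusive = the two repeat wells disagree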;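 note: raw slope of fluorescence over initial fluorescence between 10 and 20 s after thallium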
# KCC2 sec2: KCC2 (human) modulation, second secondary assay; normalized thallium flux at 10 µM; HEK293-KCC2, thallium flux FluoZin2 fluorescence; actives lie on both sides; F/F0 rise rate, 10–20 s post-thallium; AID 1715; shares compounds with KCC2 mod; 3,700 compounds, 23% hits;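 active = thallium flux slope more than 3 SD above or below the plate's solvent-only control mean, mostly below; inconclusive = the two repeat wells disagreed; inactive = no significant shift from solvent-only controls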;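 note: raw slope with 0.1% DMSO as baseline and bumetanide as block control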
# HEK counter1: counter-screen for KCC2 modulators: effect in parental HEK293 cells; AID 1716; thallium flux rate (normalised fluorescence) at 10 µM; 3,700 compounds, 46% hits; shares compounds with KCC2 mod; thallium flux FluoZin2, ouabain; baseline-ratio fluorescence slope, 10–20 s after thallium;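 active = thallium flux rate significantly above the same plate's solvent-only control wells, beyond their mean plus 3 SD; inconclusive = the two replicate wells gave conflicting results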
# KCC2 ouabain: confirmation of human KCC2 modulators with ouabain; shares compounds with KCC2 mod; HEK293-KCC2, thallium flux FluoZin2 fluorescence; bidirectional: low = inhibitor, high = activator; raw Tl+ flux slope (below DMSO = inhibition, above = activation) at 10 µM; 3,700 compounds, 48% hits;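 active = thallium flux slope beyond 3 SD from same-plate DMSO control mean in most replicates, usually higher, sometimes lower; inconclusive = repeat tests gave conflicting results; inactive = no significant difference from controls in most replicates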;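 note: slope of initial-normalized fluorescence between seconds 10 and 20 after thallium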
# HEK293 Tl flux2: parental HEK flux effect, counter-screen 2; shares compounds with KCC2 mod; HEK293 parental, thallium flux FluoZin-2 fluorescence slope; 3,700 compounds, 33% hits; AID 1718; thallium flux slope at 10 µM;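 active = thallium flux slope above the same plate's solvent-control mean plus 3 SD in both duplicate wells; inconclusive = duplicate wells that disagreed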;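 note: run without ouabain in cells lacking the KCC2 cotransporter; slope of fluorescence scaled to its starting value between 10 and 20 s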
# * = called active by the depositor; u = inconclusive; x = no result given.
SMILES,S1P3 antagonist,KCC2 mod,EP2 mod,EP2 antag,KCC2 secondary,KCC2 bumet counter,KCC2 sec2,HEK counter1,KCC2 ouabain,HEK293 Tl flux2
O=C(Nc1nnc(C2=COCCO2)o1)c1ccc(Cl)cc1,-1,8.5*,2,10,u,0.026*,0.029,0.021*,0.032*,u
CCOC(=O)CC1Sc2ccccc2NC1=S (configuration not stated),-18,6.9*,-18,9,0.011,0.024*,0.036,u,0.031*,u
Cc1ccc2cc(C#N)c(SCC(=O)Nc3ccccc3N3CCOCC3)nc2c1,x,x,4,9,x,x,x,x,x,x
C/C(=N\NC(=S)NCc1ccccc1)c1ccc(Cl)s1,2,10*,3,13,0.0097,0.017*,0.034,u,0.026*,0.012
O=C(NC(=S)NNC(=O)c1cc2ccccc2cc1O)c1ccco1,-20,48*,-16,5,0.021*,0.073*,0.034,0.05*,0.058*,0.014*
CN(C)c1ccc(-c2nnc(-c3cccs3)o2)cc1,-21,-0.47,14,11,x,x,x,x,x,x
CC(C(=O)Nc1ccccc1-c1ccccc1)N1CCN(C(=O)c2ccccc2)CC1 (configuration not stated),-20,-0.1,1,9,x,x,x,x,x,x
CSc1cccc(NC(=O)C2CCN(S(=O)(=O)c3ccc(F)cc3)CC2)c1,47,x,-11,10,0.0077,0.0053,0.034,0.0044,u,0.01
CCOc1ccccc1-c1nc2cnccn2c1NC(C)(C)C,x,x,-8,2,x,x,x,x,x,x
O=C1/C(=C/c2ccc(O)cc2)SC(=S)N1Cc1cccnc1,-11,0.9,-38,10,x,x,x,x,x,x
CCCNc1nc(-c2ccccc2)c(C(=O)OCC)cc1C#N,x,x,37,10,x,x,x,x,x,x
COC(=O)/C(N=Nc1cccc(C(F)(F)F)c1)=C(\C)O,x,x,30,0,x,x,x,x,x,x
CCc1cc(-c2n[nH]c(=S)n2-c2cccc(C)c2)cs1,x,43*,17,x,0.012*,0.11*,0.029,0.02*,0.047*,0.01
O=c1c2ccccc2nnn1Cc1ccccn1,7,-5*,-3,3,0.011,u,0.033,0.0076,0.022,0.01
COc1cccc(Cn2cnc3c(NS(=O)(=O)c4cc(Cl)ccc4Cl)c(C)c(C)cc32)c1,x,x,49,13,0.0091,0.0091*,0.031,u,0.026,u
O=C(NCCc1ccccc1)c1noc2c1CCCCC2,-7,x,-6,x,0.0078,0.0067,u,0.0078,0.019*,0.01
O=C(NC(=S)NCc1ccc(F)cc1)c1ccccc1,-5,48*,-43,6,0.027*,0.053*,0.039*,0.021*,0.029*,0.023*
CCCCc1c(C)nc2ccc(C)cc2c1SCCC(=O)O,-8,-3.8*,-20,6,0.0065,u,0.023*,0.0075,0.015*,0.01
C/C(=N\NC(=S)NCc1ccccc1)c1cccs1,5,16*,12,1,0.0077,0.041*,0.049*,0.04*,0.042*,0.04*
Nc1nc2n(n1)C(c1cccc3ccccc13)CC(c1ccc(F)cc1)N2 (configuration not stated),x,x,-81,16,x,x,x,x,x,x
N#C/C(=N\Nc1ccc(Cl)c(Cl)c1)C(=O)C1CC1,9,-6*,-52,8,0.0064,0.0042,0.023*,0.004*,0.012*,0.0074*
Cc1cnc(NC(=O)COc2cccc3c2OC(C)(C)C3)s1,x,x,-3,21,0.0085,0.0071,0.029,0.007,u,0.0097
COc1ccc(OCC(=O)NC(=S)N2CCCc3ccccc32)cc1,x,24*,-18,18,0.021*,0.037*,0.034,0.021*,0.029*,0.021*
COc1cc(/C=C2\SC(=S)N(NS(=O)(=O)c3ccc(C)cc3)C2=O)cc(OC)c1OC,-8,7.8*,-49,10,0.009,0.022*,0.03,0.014*,0.021,0.011
O=C(NC(=S)N1CCN(C(c2ccccc2)c2ccccc2)CC1)c1ccc(S(=O)(=O)N2CCOCC2)cc1,-6,8.7*,2,9,0.006,0.024*,0.032,0.013*,u,u
SMILES,S1P3 antagonist,KCC2 mod,EP2 mod,EP2 antag,KCC2 secondary,KCC2 bumet counter,KCC2 sec2,HEK counter1,KCC2 ouabain,HEK293 Tl flux2
Cc1ccc(S(=O)(=O)NC(=S)NC2CCCCC2)cc1,-24,13*,-2,1,0.016*,0.032*,0.037,u,0.034*,0.013
Cc1noc(C)c1CSc1nc2[nH]ncc2c(=O)n1-c1ccccc1,3,0.63,31,22,x,x,x,x,x,x
O=C1Nc2ccccc2S/C1=C/Nc1cccc(Cl)c1,x,x,-30,3,0.017,u,0.029,0.0071,0.015*,0.0097
COCCNC(=S)N/N=C(\C)c1ccc(Cl)s1,10,32*,-12,4,0.014*,0.06*,0.033,0.02*,0.039*,0.012*
O=C(NCCCCNC(=O)c1ccc(Cl)s1)c1ccc(Cl)s1,x,0.2,-14,18,x,x,x,x,x,x
O=C1S/C(=C/c2ccc(N3CCOCC3)o2)C(=O)N1Cc1ccc(F)cc1,x,x,-8,4,x,x,x,x,x,x
COc1ccc(-c2nc(-c3cccs3)c(-c3cccs3)[nH]2)cc1OC,x,-0.72,15,37,x,x,x,x,x,x
NNC(=O)c1cc(-c2cccs2)nc2ccccc12,5,0.39,-29,15,x,x,x,x,x,x
CCOC(=O)c1c(NC(=S)NC(=O)c2ccccc2)sc(C)c1C,x,x,-30,16,x,x,x,x,x,x
COc1cccc2[nH]c3c(N4CCC5(CC4)OCCO5)ncnc3c12,13,0.49,-30,10,x,x,x,x,x,x
CC(=O)Oc1ccc(C(=O)Nc2nnc(C)s2)cc1,-23,2.4*,29,2,0.0086,0.0066,0.03,0.0066,0.019,u
O=C1CCN(C(=O)c2ccc3c(c2)OCO3)c2cc3ccccc3cc21,x,x,-40,9,x,x,x,x,x,x
O=C(Cn1nc(-c2nccc3ccccc23)oc1=O)N1CCCC1,x,x,-15,2,x,x,x,x,x,x
Cc1cc2cc(C(=O)NCCCN3Cc4ccccc4C3)ccc2o1,x,x,-42,5,x,x,x,x,x,x
COc1ccc(C(=O)CSc2nnc(Cc3ccccc3)o2)cc1,-17,-2.9,-49,11,x,x,x,x,x,x

# High-throughput results (PubChem)
